# Assay results taken from PubChem BioAssay (NCI).
# The panel holds about 83,000 compounds, 20% with a hit somewhere; the sample as a whole holds those more often.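 Note: values are percent growth. 100 is the growth of untreated cells, values between 100 and 0 indicate rising inhibition; between -100 and 0 indicates cell death.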 Unmarked numbers belong to inactive results. Activity calls are given as the source filed them. The calls were made as follows: active = growth percent below 10; inactive = the rest.
# Columns and labels:
# Assay in all cases: NCI-60 one-dose screen, 48 h (100 = growth as untreated, 0 = no growth, -100 = all killed)
# Settings in all cases: 10 µM
# NCI-H23 lung = system: NCI-H23 lung
# NCI-H226 lung = system: NCI-H226 lung
# NCI-H322M lung = system: NCI-H322M lung
# HOP-62 NSCLC = system: HOP-62 NSCLC
# NCI-H460 lung = system: NCI-H460 lung
# NCI-H522 lung = system: NCI-H522 lung
# A549/ATCC NSCLC = system: A549/ATCC NSCLC
# 786-0 renal = system: 786-0 renal
# COLO 205 colon = system: COLO 205 colon
# DU-145 prostate = system: DU-145 prostate
# K-562 leukemia = system: K-562 leukemia
# MALME-3M melanoma = system: MALME-3M melanoma
# MDA-MB-231 breast = system: MDA-MB-231 breast
# RXF 393 renal = system: RXF 393 renal
# SF-268 CNS = system: SF-268 CNS
# SF-295 CNS = system: SF-295 CNS
# SF-539 CNS = system: SF-539 CNS
# UACC-257 melanoma = system: UACC-257 melanoma
# M14 melanoma = system: M14 melanoma
# HCT-15 colon = system: HCT-15 colon
Compound,growth (NCI-H23 lung),growth (NCI-H226 lung),growth (NCI-H322M lung),growth (HOP-62 NSCLC),growth (NCI-H460 lung),growth (NCI-H522 lung),growth (A549/ATCC NSCLC),growth (786-0 renal),growth (COLO 205 colon),growth (DU-145 prostate),growth (K-562 leukemia),growth (MALME-3M melanoma),growth (MDA-MB-231 breast),growth (RXF 393 renal),growth (SF-268 CNS),growth (SF-295 CNS),growth (SF-539 CNS),growth (UACC-257 melanoma),growth (M14 melanoma),growth (HCT-15 colon)
CN(C)Cc1cn(-c2ncc(-c3ccc(C(F)(F)F)cc3)c(NC3CCCCCC3)n2)nn1,95.6%,88.8%,88.3%,94.2%,93.4%,73.5%,95.2%,90.4%,70.9%,89.3%,38.2%,73.5%,89.5%,93.6%,88.5%,94.3%,99.3%,82.8%,84.5%,94.1%
Cc1cc(=O)[nH]c(N/N=C/c2ccccc2O)n1,78.6%,91%,-5.84% (active),61.3%,23.3%,77.3%,33.1%,93.4%,49.2%,78.8%,59.9%,35.1%,76.6%,90%,39.1%,43.2%,96.8%,88%,29.9%,40.7%
CN(C)c1ccc(Cc2ccc(N(C)C)cc2Cl)c(Cl)c1,97%,89.4%,99.3%,105%,98.4%,80.1%,96.5%,112%,108%,103%,90.2%,91.9%,109%,93.2%,103%,116%,108%,110%,107%,101%
COc1cc(Nc2ncnc(Nc3ccc4c(n3)NC(=O)C(C)(C)O4)n2)cc(OC)c1OC,25.5%,-27.7% (active),4.97% (active),13.6%,12.1%,-11.6% (active),-23.1% (active),8.87% (active),-2.65% (active),18.8%,34.6%,28.2%,3.82% (active),-86.6% (active),-21% (active),19.6%,-59.3% (active),30.2%,40%,22.9%
C/C(N)=C(\C#N)C(=O)c1ccccc1,104%,98%,107%,105%,103%,96.6%,97.6%,106%,105%,110%,109%,90.5%,121%,97.5%,110%,94.1%,103%,88%,110%,98.2%
COc1ccc(-c2nn(-c3cccc(NC(=O)c4ccc(N5CCOCC5)c(C(F)(F)F)c4)c3)cc2-c2ccncc2)cc1Cl,83.2%,83.6%,80.3%,73.7%,62.1%,41%,54.7%,37.9%,54.6%,91.8%,23.6%,48.7%,66.4%,18.7%,70.7%,9.97% (active),41%,67.8%,65%,53.5%
Cn1c(N)c(N=Nc2ccc(S(=O)(=O)Nc3nccs3)cc2)c(=O)n(C)c1=O,94%,104%,92.9%,105%,109%,82.2%,105%,98.1%,105%,106%,90.2%,86.8%,111%,130%,103%,91%,98.3%,95.6%,101%,110%
COc1cc(C(=O)N2CCN(c3ccccc3OC)CC2)c(N)cc1OCCCN1CCN(c2ccccc2OC)CC1,69.8%,84.6%,100%,93.2%,108%,79.4%,92.7%,96%,85.9%,103%,8.81% (active),83.4%,80.3%,92.5%,110%,96.9%,89.9%,104%,85.2%,98.7%
